Among all 310,000 compounds or so, about 1,200 (0.39%) were called active. No rule for the calls is given here. Only a sample is shown. Potency and affinity values are given separately.
These compounds were tested against Large T antigen (Simian virus 40) (UniProt P03070) (assay: TAg ATPase/helicase activity blockers – biochemical (AID 1903)). Settings: SV40 large T antigen ATPase/helicase inhibition assay; at 20 µM; stronger effect = higher value.
Large T antigen (Simian virus 40), sequence (P03070 whole entry, looked up): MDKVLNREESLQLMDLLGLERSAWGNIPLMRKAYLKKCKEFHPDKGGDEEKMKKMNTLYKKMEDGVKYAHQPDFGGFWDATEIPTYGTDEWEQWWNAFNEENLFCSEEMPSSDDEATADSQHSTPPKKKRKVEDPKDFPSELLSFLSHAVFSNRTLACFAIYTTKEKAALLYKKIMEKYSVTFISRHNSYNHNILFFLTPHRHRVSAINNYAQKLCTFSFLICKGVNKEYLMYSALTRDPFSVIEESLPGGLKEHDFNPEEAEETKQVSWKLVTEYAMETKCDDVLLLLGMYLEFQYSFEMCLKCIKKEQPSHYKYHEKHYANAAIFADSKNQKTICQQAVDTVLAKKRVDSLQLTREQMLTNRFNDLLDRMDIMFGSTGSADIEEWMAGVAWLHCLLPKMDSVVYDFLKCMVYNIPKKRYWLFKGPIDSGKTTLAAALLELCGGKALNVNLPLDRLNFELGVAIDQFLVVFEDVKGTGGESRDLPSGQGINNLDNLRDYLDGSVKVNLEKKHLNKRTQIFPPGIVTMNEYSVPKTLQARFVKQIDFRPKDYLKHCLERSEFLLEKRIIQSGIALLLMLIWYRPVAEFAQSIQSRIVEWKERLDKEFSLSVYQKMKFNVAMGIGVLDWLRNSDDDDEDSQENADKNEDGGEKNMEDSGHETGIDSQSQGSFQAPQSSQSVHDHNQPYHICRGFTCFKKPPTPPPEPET

inhibition, inactive:
Clc1ccc(-c2cnc3ccccc3n2)cc1 5.89%
CN1C(=O)[C@@H]2C[C@@]3([C@@]45C[C@H]6C(=O)N(C)[C@@H](Cc7ccccc7)C(=O)N6[C@@H]4Nc4ccccc45)c4ccccc4N[C@H]3N2C(=O)[C@@H]1Cc1ccccc1 4.57%
O=C(O)CCn1cc(/C=C2\SC(=S)NC2=O)c(-c2ccccc2)n1 1.75%
O=Cc1cn(CCC(=O)O)nc1-c1cccc(Cl)c1 7.59%
COc1ccc(C2(C(=O)Nc3cc(C)on3)CCOCC2)cc1 0.88%
O=C(O)c1cccc(Cn2c(Cl)c(/C=N/NC(=O)c3ccccc3)sc2=O)c1 7.08%
O=C(O)c1cccc(Cn2c(Cl)c(/C=N/Nc3ccccc3)sc2=O)c1 29.6%
CCC(C(=O)NC1CCCCCC1)n1nc(C)c2c(C)n(-c3ccccc3)nc2c1=O (stereo not given) 8.34%
COC(=O)c1ccc(NC(=O)CN(C2CCCCC2)S(C)(=O)=O)cc1 -3.48%
Cc1ccc([N+](=O)[O-])cc1N -1.11%
Cc1cc([N+](=O)[O-])ccc1N 6.27%
Cc1ccc(CN2CCN(C/C=C/c3ccc(F)cc3)CC2CCO)o1 (stereo not given) 19.4%
Cc1sc2ncn(CC(=O)NCc3ccco3)c(=O)c2c1-c1ccc(F)cc1 14.3%
Cc1ccc(C(=O)N2CC(C)SC2=Nc2cccc(S(=O)(=O)N(C)C)c2)cc1 (stereo not given) 18.9%
CCN=C1S/C(=C\c2cc(Br)c(O)c(OC)c2)C(=O)N1CC 25.1%
COc1cc(/C=N/Nc2cccc(C)c2)cc(Br)c1O 13.3%
COc1ccc(/C=N/N2C(=O)CSC2=S)cc1Br 33.2%
COc1cc(/C=N/N2CCN(Cc3ccc(Cl)cc3)CC2)cc(Br)c1O 10.9%
COc1cc(/C=N/N2C(=O)CSC2=S)ccc1O 37.9%
CCN=c1scc(C)n1/N=C/c1ccsc1 12.1%
COc1cc(/C=N/n2c(C3CCCCC3)n[nH]c2=S)cc(Br)c1O 12.8%
CCN=c1scc(C)n1/N=C/c1ccc(O)c(O)c1O 9.52%
COc1ccccc1NC(=O)c1sc2nc(N3CCOCC3)c3c(c2c1N)CCCC3 15.5%
S=c1[nH]nc(-c2ccccn2)n1/N=C/c1c(Cl)cccc1Cl 24.9%
COc1ccccc1N1CCN(C(=O)/C=C/c2ccccc2)CC1 5.64%
COc1ccc(/C=C(/C#N)C(=O)Nc2ccc(C)cc2C)cc1C(=O)O 19.8%
COc1cc(NC(=O)C2=C(N3CCOCC3)/C(=C\c3ccc(Br)cc3)CC2)cc(OC)c1OC -0.46%
O=C(Nc1ccccc1)c1cccc(S(=O)(=O)N2CCCCC2)c1 1.37%
Cn1c2ccccc2c2n[nH]c(=S)nc21 14.8%
CCOC(=O)c1c(S(=O)(=O)NCc2ccc(OC)cc2)c(C)n(C)c1C 8.6%
O=C(CSCC(=O)N1CCCCC1)OCC(=O)c1c[nH]c2ccccc12 7.84%
O=C(CSC1=NS(=O)(=O)c2ccccc2N1)NCCc1ccccc1 10.2%
O=C1CSC(=S)N1/N=C/c1ccc(Cl)c([N+](=O)[O-])c1 29.2%
CCCCCC(=O)N/N=C/c1cc(Br)c(O)c(OC)c1 24.7%
O=C1CSC(=S)N1/N=C/c1cc(Br)ccc1O 19.8%
COc1cc(/C=N/N=C/c2cc(OC)c(O)c(OC)c2)cc(OC)c1O 36.7%
COc1cc(/C=N/N2C(C)CCCC2C)cc(Br)c1O (stereo not given) 29.5%
COc1cc(/C=N/NC(=O)CC2(C)OCCO2)cc(Br)c1O 18%
O=C(O)/C=C/c1ccc(S(=O)(=O)Nc2ccc(C(=O)NCC(=O)O)cc2)cc1 -0.46%
Cc1ccccc1OCC(=O)N(CC(C)C)c1c(N)n(CC(C)C)c(=O)[nH]c1=O -0.915%
CCOC(=O)c1sc(Nc2ccc(F)cc2)nc1C 3.22%
O=C(Cc1ccc(Cl)cc1)Nc1ccccc1C(=O)N1CCCCC1 5.13%
Cc1ccc(/C=N/N2CCN(c3ccccn3)CC2)cc1 3.29%
Cn1cccc1/C=N/N1CCN(Cc2ccccc2Cl)CC1 36.4%
Cn1cccc1/C=N/N1CCN(Cc2ccc(Cl)cc2)CC1 33.2%
Oc1cccc(/C=N/N2CCN(c3ccccn3)CC2)c1 27.9%
C(=N\N1CCN(c2ccccn2)CC1)/c1ccccn1 10.2%
Cn1cccc1/C=N/N1CCN(c2ccccc2)CC1 26.4%
O=C1CC(NCCN2CCOCC2)C(=O)N1Cc1ccc(N2CCCC2=O)cc1 (stereo not given) 2.31%
O=C(CSc1nc2ccccc2o1)NCCOc1ccccc1 -0.36%
CCOc1ccc(CSCCNC(=S)Nc2ccc(OC)cc2)cc1 18.9%
CCOc1ccc(CCNC(=O)C2CC(=O)N(c3ccc4c(c3)OCCO4)C2)cc1OCC (stereo not given) 19.5%
O=C(NCCNc1nccc(C(F)(F)F)n1)c1cccs1 7.79%
CCN(CC)C(=O)CSc1nc2nc(C)cc(C)c2c(=O)[nH]1 3.63%
O=C(Nc1ccc(C2SCCS2)cc1)c1ccccc1 5.93%
Cn1c(N)c(C(=O)COC(=O)CC2CC3CCC2C3)c(=O)n(C)c1=O (stereo not given) 12.6%
Cc1ccc(Cl)cc1Nc1nc(-c2cccnc2)cs1 5.81%
Cc1cccc(C)c1NC(=O)CSCC(=O)O 11.2%
Cc1cccc(C)c1NC(=O)CSCCO 7.3%
Brc1c(CSc2nncn2-c2ccccc2)nc2sccn12 3.07%

Reference: PubChem BioAssay AID1903 (Southern Research Specialized Biocontainment Screening …, 2009)
